# CHX counter: affects cycloheximide protein synthesis inhibition readout, counter-screen; AID 2314; cell reporter, cycloheximide protein synthesis inhibition counterscreen; max response, %; 12% of 300,000 active; in the data active = max response mostly above about 13%, no sharp cut-off; inactive = mostly below about 14%; note: read at 38.3 µM for the half of the compounds with a filed dose; 0% is about no effect
# NS1 function inh: influenza NS1 inhibition. Potency, µM (doses to about 46.1 µM), without a hit: top-dose activity, positive = more growth. 0.4% of 270,000 active. AID 2326; calls by dose curve; note: potency is the fitted concentration of half-maximal effect; actives are rising curves; nearly all actives have a fitted effect of over 50% in size
#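 OD600 was taken as the measure of yeast growth restored by compound in an NS1-expressing S. cerevisiae strain. Cells had been washed out of glucose medium and diluted 1:100 into galactose -URA medium, pH 6.0.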
# Pf growth 48h: P. falciparum growth inhibition at 48 hours (one generation) | P. falciparum luciferase growth in erythrocytes, 48 h | Potency, µM (highest dose often 28.7 µM), without a hit: top-dose activity change, negative = inhibition, most hits filed as inhibitors | 5.9% of 310,000 active | AID 504832; note: potency is the fitted concentration of half-maximal effect; % is set by controls: 0 for no effect and ±100 for the full control effect
#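 Compounds are pin-transferred into medium, infected erythrocytes (2% hematocrit, 0.1% parasitemia final) are added, and plates sit one parasite generation at 37 C in 5% CO2. Detection reagent is then added and luminescence measured.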
# Pf growth 96h: P. falciparum growth inhibition at 96 hours. P. falciparum luciferase reporter growth, 96 h. Potency, µM (titrated, usually from 28.7 µM), for the others: at the highest dose activity change, negative = inhibition, hits mostly inhibitors. 6.9% of 320,000 active. AID 504834; note: potency is the fitted concentration of half-maximal effect; % is set by controls: 0 for no effect and ±100 for the full control effect
#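 Parasite growth measured via integrated firefly luciferase reporter in P. falciparum. Infected erythrocytes at 2% hematocrit, 0.05% parasitemia final were treated 96 hours at 37 C under 5% CO2, and luminescence was read.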
# FBPA Giardia inh: inhibitors of Giardia lamblia fructose-1,6-bisphosphate aldolase; A8B2U2; purified Giardia FBPA; Potency, µM (doses to about 59.6 µM), inactives show top-dose activity, negative = inhibition, actives largely listed as inhibitors; 0.71% of 290,000 active; AID 2451; note: potency is the fitted concentration of half-maximal effect; % is set by controls: 0 for no effect and ±100 for the full control effect; nearly all actives have a fitted effect of over 55% in size
# Target sequence (A8B2U2 whole entry, looked up): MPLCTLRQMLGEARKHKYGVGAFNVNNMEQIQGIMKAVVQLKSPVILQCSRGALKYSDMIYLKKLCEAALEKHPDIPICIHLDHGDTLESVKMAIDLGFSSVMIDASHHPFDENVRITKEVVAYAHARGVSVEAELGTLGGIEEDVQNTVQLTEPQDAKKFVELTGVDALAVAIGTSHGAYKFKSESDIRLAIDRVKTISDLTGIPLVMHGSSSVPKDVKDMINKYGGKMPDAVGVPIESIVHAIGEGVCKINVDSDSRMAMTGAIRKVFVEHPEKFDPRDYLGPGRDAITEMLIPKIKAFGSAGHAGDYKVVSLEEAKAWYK
#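 40 nM FBPA preincubated 10 min at RT with compound (up to 57.5 uM final), then substrate plus GAPDH/TPI/NAD/arsenate coupling and diaphorase/resazurin added. Fluorescence read after 20 min at RT, 525/598 nm.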
# Shiga inhibitor: inhibitors of Shiga toxin in Vero cells; Vero cells, Shiga toxin protein synthesis inhibition reporter; inhibition, % at 38.7 µM; 9.2% of 290,000 active; in the data active = inhibition mostly above about 28%, no sharp cut-off; inactive = mostly below about 43%; note: 0% is about no effect
# An asterisk follows results filed as active; ? = inconclusive; . = not tested or not shown; [ ] = remark or other dose. This is a sample that favours compounds with a hit; in the whole collection about 21% have one here. Unless noted, calls come from the whole dose curve; as a rule, active = well fitted curve in the direction sought with a large enough effect; inconclusive = small, poorly fitted or top-dose-only effect, or another doubt; inactive = no such curve, though single readings can be large; an effect the other way counts as inactive or inconclusive.
SMILES,CHX counter,NS1 function inh,Pf growth 48h,Pf growth 96h,FBPA Giardia inh,Shiga inhibitor
CCNc1nc(Oc2ccc(=O)n(-c3ccccc3)n2)nc(N2CCOCC2)n1,-2,-4%,-3%,?,4%,12
CCOC(=O)c1ccccc1NC(=O)COC(=O)CCNS(=O)(=O)c1cccs1,.,.,?,23%,.,.
Cc1cc(C)c(C)c(S(=O)(=O)N2CCC(C(=O)Nc3ccncc3)CC2)c1C,-3,-33%,?,13µM*,.,-9
Cc1ccc(CNC(=O)C(=O)NCCC2CCCCN2S(=O)(=O)c2ccccc2)cc1 (stereo unspecified),.,.,-32%,?,.,.
CC(=O)c1cccc(NC(=O)NCc2ccc3c(c2)OCO3)c1,13,-10%,1%,3.7µM*,-2%,-6
O=C(Nc1nc2ccccc2s1)Nc1ccc([N+](=O)[O-])cc1Cl,-2,3%,?,1µM*,4%,-3
CCN1CC2(OC(=O)c3ccccc3NC(C)=O)CCC(OC)[C@]34C1[C@H](CC23)[C@@]1(O)C[C@H](OC)[C@H]2CC4C1(O)[C@H]2OC (stereo partly specified),-6,.,.,.,1%,17
COc1ccc(NC(=S)NC(=O)Cc2ccccc2)c(OC)c1,-2,-8%,-18%,-15%,-10%,.
COc1cccc([C@@H]2Oc3ccc(Br)cc3C[C@H]2OC(=O)N[C@H](C)C2CCCCC2)c1,.,.,.,.,-3%,.
O=C1c2ccccc2CN1C(CO)Cc1ccccc1 (stereo unspecified),-2,0%,3%,24%,-1%,-4
CCC(=O)Nc1cccc(NC(=S)NC(=O)c2cc3ccccc3o2)c1,35*,.,357%,41%,-6%,72*
O=C(Cc1ccc(Cl)cc1)N1CCOCC1,-3,9%,0%,15µM*,6%,-7
Cc1ccc2c(Cl)c(C(=O)NC3CC3)sc2c1,47*,-16%,86%,111%,.,61*
CCOC(=O)N1CCN(S(=O)(=O)c2cc(Br)cc3c2N(C(=O)CC)CC3)CC1,-3,-2%,11%,.,3%,5
COc1cc(/C=N/NC(=O)CN(Cc2ccco2)S(=O)(=O)c2ccccc2)ccc1O,18*,13%,-8%,?,-2%,-4
Cc1ccc(C(=O)COc2nc(C)nc3ccccc23)cc1,24*,0%,232%,49%,1%,80*
COc1cccc2c1C(=O)c1c(O)c3c(c(O)c1C2=O)C[C@@](O)(C(=O)CO)C[C@H]3O[C@H]1C[C@@H](N)[C@H](O)[C@@H](C)O1.[W],.,-4%,.,.,.,.
Cc1ccc(-c2nn3c(=O)c(C)nnc3s2)cc1,27*,-5%,-18%,27%,8%,23
COc1cc(C(=O)OCC(=O)NCc2ccc(F)cc2)ccc1OCC(C)C,8,0%,1%,29%,1%,-6
COc1ccc2[nH]c(=O)c(CN(Cc3cccs3)Cc3nnnn3C(C)(C)C)cc2c1,9,-30%,?,99%,-24%,-4
C(=N/Nc1nnc2c(n1)[nH]c1ccccc12)/c1cccnc1,.,16%,.,.,.,.
CC12CCC(=O)N1C(C(=O)NCc1ccccc1F)CS2 (stereo unspecified),.,.,15%,48%,.,.
CN(C)c1ccc(-c2n(C)c3ccccc3[n+]2C)cc1,27*,6%,?,.,?,52*
COC(=O)N1C2=C(c3ccccc3[C@@H]1CC(=O)Nc1ccc3ccc4cccc5ccc1c3c45)[C@@H]1C(=O)N(c3ccccc3)C(=O)[C@@H]1[C@H](C)C2,.,.,.,.,4%[12.9 µM],.
Cn1cccc1C1Nc2ccccc2NC2=C1C(=O)CC(C)(C)C2 (stereo unspecified),31*,-2%,20%,17%,?,64
COc1ccc(OC)c(-c2csc(NC(=O)c3ccc(OCC4CCCO4)cc3)n2)c1 (stereo unspecified),39*,7%,?,12µM*,-5%,40*
CC1CC=CC2C1C(=O)N(Cc1ccccc1)C2c1ccc(F)c(-c2ccc(N(C)C)cc2)c1 (stereo unspecified),13,.,.,.,0%,0

# Screens: PubChem, National Center for Advancing Translational Sciences (NCATS)
